Measurements from PubChem BioAssay (Tox21).
Results filed as inconclusive are left out. A structure can be active in one record and inactive in another. Active and inactive are the calls of the source. Unless noted, calls come from the whole dose curve; as a rule, active = well fitted curve in the direction sought with a large enough effect in the repeat runs; inconclusive = weak or mixed curves; inactive = no such curve, though single readings can be large; an effect the other way counts as inactive or inconclusive.

Experiments:
[1] = qHTS assay to identify small molecule antagonists of the glucocorticoid receptor (GR) signaling pathway - cell viability counter screen (AID 720693); note: nearly all actives have a fitted effect of over 55% in size
[2] = qHTS assay for identifying genotoxic compounds that show differential cytotoxicity against isogenic chicken DT40 cell lines with known DNA damage response pathways - wild type cell line (AID 743012); note: nearly all actives have a fitted effect of over 60% in size
Summary of the method: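 CellTiter-Glo luminescence readout of viability in wild type DT40 cells after 40 h compound exposure at 37 C/5% CO2; 300 cells/well; reagent incubated 30 min at room temperature before reading.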

[3] = qHTS assay for identifying genotoxic compounds that show differential cytotoxicity against isogenic chicken DT40 cell lines with known DNA damage response pathways - Rev3 mutant cell line (AID 743014); note: nearly all actives have a fitted effect of over 55% in size
[4] = qHTS assay for identifying genotoxic compounds that show differential cytotoxicity against isogenic chicken DT40 cell lines with known DNA damage response pathways - Rad54/Ku70 mutant cell line (AID 743015); note: nearly all actives have a fitted effect of over 60% in size
[5] = target: Androgen receptor (Homo sapiens) (UniProt P10275); assay: qHTS assay to identify small molecule antagonists of the androgen receptor (AR) signaling pathway (AID 743035; active = well fitted inhibition curve with a large enough effect in the signal ratio in the repeat runs, not every such curve was filed as active; the % refers to the signal ratio)
Chain of Androgen receptor (Homo sapiens) (P10275 whole entry, looked up): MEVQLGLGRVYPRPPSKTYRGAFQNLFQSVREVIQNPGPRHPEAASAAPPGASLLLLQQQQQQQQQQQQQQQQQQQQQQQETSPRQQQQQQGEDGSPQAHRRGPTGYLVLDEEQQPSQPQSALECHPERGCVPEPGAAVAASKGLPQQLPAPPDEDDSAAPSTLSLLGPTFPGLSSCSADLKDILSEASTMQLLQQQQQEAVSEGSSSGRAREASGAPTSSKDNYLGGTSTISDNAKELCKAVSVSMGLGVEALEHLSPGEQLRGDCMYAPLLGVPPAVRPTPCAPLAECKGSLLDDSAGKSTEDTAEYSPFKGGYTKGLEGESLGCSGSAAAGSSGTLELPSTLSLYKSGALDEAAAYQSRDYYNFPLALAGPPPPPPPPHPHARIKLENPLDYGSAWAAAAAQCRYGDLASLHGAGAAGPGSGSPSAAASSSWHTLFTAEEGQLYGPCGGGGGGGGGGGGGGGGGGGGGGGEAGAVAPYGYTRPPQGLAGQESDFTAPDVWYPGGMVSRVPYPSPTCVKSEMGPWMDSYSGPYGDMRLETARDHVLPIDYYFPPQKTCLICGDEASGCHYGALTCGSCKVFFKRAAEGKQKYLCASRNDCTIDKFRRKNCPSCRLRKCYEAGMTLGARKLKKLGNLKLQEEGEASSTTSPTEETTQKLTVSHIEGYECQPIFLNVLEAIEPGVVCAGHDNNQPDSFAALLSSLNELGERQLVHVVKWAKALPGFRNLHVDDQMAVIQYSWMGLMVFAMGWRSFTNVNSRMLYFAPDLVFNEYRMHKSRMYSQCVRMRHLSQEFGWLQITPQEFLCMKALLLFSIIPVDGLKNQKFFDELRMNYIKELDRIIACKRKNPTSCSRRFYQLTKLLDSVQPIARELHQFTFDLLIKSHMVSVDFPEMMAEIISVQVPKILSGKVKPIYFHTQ
Summary of the method: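 AR-bla HEK293 reporter cells; 4 h settle at 37C/5% CO2; compound + R1881 agonist, 16 h at 37C; LiveBLAzer B/G FRET substrate 2 h RT; fluorescence intensity read. qHTS format.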

[6] = target: Androgen receptor (Homo sapiens) (UniProt P10275); assay: qHTS assay to identify small molecule agonists of the androgen receptor (AR) signaling pathway (AID 743036; active = well fitted activation curve with a large enough effect in the signal ratio in the repeat runs, with a control signal flat, not every such curve was filed as active; the % refers to the signal ratio)
Summary of the method: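 Fluorescence from a beta-lactamase FRET substrate served as read-out in AR-UAS-bla GripTite HEK293 cells. Cells were treated with DMSO-dissolved compounds for 16 h at 37C, then with LiveBLAzer B/G substrate for 2 h at room temperature.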

[7] = target: Androgen receptor (Homo sapiens) (UniProt P10275); assay: qHTS assay to identify small molecule agonists of the androgen receptor (AR) signaling pathway using the MDA cell line (AID 743040; note: nearly all actives have a fitted effect of over 20% in size)
Summary of the method: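 Luciferase agonist assay: 16 h compound exposure at 37C without CO2 in MDA-kb2 AR-luc cells, whose MMTV promoter responds to both AR and GR. Luminescence measured after 30 min room-temperature incubation with ONE-Glo.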

[8] = qHTS assay to identify small molecule antagonists of the androgen receptor (AR) signaling pathway using the MDA cell line - cell viability counter screen (AID 743041; note: nearly all actives have a fitted effect of over 45% in size)
Summary of the method: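 Viability read by CellTiter-Fluor fluorescence in the same wells as the antagonist screen, added after 15.5 h of a 16 h, 37C exposure. Human breast carcinoma MDA-kb2 AR-luc cells, compounds co-dosed with agonist R1881.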

[9] = qHTS assay to identify small molecule antagonists of the thyroid receptor (TR) signaling pathway - cell viability counter screen (AID 743064); note: nearly all actives have a fitted effect of over 50% in size
Summary of the method: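 Fluorescence from CellTiter-Fluor, added after 23.5 h exposure at 37 °C, reported viability of GH3.TRE-Luc cells co-treated with compound and 1 nM T3. Measured in the same wells as the luciferase TR readout.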

[10] = qHTS assay to identify small molecule antagonists of the thyroid receptor (TR) signaling pathway (AID 743065); note: series mostly up to about 70 µM; nearly all actives have a fitted effect of over 55% in size
Summary of the method: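 Antagonism measured as loss of luciferase signal in GH3 cells stably carrying a TRE-luciferase reporter, co-treated with compound and T3 (1 nM final) for 23.5 h at 37 C. Viability was read in the same well by CellTiter-Fluor.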

[11] = test system: thyroid hormone receptor (rat, GH3 cells); assay: qHTS assay to identify small molecule agonists of the thyroid receptor (TR) signaling pathway (AID 743066; calls by dose curve)
[12] = target: Estrogen receptor (Homo sapiens) (UniProt P03372); assay: qHTS assay to identify small molecule antagonists of the estrogen receptor alpha (ER-alpha) signaling pathway (AID 743069; active = well fitted curve in the direction sought with a large enough effect in the signal ratio in the repeat runs, not every such curve was filed as active; the % refers to the signal ratio)
Chain of Estrogen receptor (Homo sapiens) (P03372 whole entry, looked up): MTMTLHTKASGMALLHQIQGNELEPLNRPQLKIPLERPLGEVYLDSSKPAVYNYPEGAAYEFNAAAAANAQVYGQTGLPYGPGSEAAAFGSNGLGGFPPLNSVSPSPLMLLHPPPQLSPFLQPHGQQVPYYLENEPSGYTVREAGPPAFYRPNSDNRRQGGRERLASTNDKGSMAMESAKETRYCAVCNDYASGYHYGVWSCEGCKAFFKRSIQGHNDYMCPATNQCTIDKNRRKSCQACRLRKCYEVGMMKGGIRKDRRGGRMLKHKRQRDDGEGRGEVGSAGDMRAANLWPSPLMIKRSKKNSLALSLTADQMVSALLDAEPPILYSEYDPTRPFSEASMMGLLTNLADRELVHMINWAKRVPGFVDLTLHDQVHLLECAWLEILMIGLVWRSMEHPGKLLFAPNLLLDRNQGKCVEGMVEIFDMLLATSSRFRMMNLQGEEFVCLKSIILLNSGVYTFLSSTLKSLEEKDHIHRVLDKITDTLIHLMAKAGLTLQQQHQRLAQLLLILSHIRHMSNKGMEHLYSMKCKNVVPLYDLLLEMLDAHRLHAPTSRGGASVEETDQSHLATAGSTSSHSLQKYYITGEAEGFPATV
Summary of the method: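 Antagonist mode: compounds in DMSO were co-added with 17beta-estradiol to ER-alpha-bla HEK293 cells (2% charcoal-stripped serum) and left 18 h at 37C. Reporter inhibition was measured as FRET fluorescence after 2 h LiveBLAzer substrate at room temperature.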

[13] = qHTS assay to identify small molecule antagonists of the estrogen receptor alpha (ER-alpha) signaling pathway - cell viability counter screen (AID 743074; calls by dose curve;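 note: HEK293 cells carrying ER-alpha-UAS-bla reporter stimulated with 17beta-estradiol; nearly all actives have a fitted effect of over 45% in size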)
[14] = target: Estrogen receptor (Homo sapiens) (UniProt P03372); assay: qHTS assay to identify small molecule agonists of the estrogen receptor alpha (ER-alpha) signaling pathway (AID 743075; calls by dose curve;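 note: HEK293 GripTite cells with ER-alpha and UAS-driven beta-lactamase reporter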)
[15] = target: Estrogen receptor (Homo sapiens) (UniProt P03372); assay: qHTS assay to identify small molecule agonists of the estrogen receptor alpha (ER-alpha) signaling pathway using the BG1 cell line (AID 743079); note: nearly all actives have a fitted effect of over 20% in size; note: potency is the fitted concentration of half-maximal effect
[16] = qHTS assay to identify small molecule antagonists of the estrogen receptor alpha (ER-alpha) signaling pathway using the BG1 cell line (AID 743080; calls by dose curve;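 note: BG1 cells stimulated with 17beta-estradiol alongside compound; series mostly up to about 70 µM; nearly all actives have a fitted effect of over 25% in size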)
Summary of the method: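 BG1Luc4E2, endogenous ER-alpha, 4xERE-luc; 5 d charcoal-stripped FBS, phenol red free; 24 h plating; cpd + 17beta-estradiol 21.5 h, 37 C/5% CO2; CellTiter-Fluor viability 30 min, then ONE-Glo luciferase 30 min RT.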

[17] = qHTS assay to identify small molecule antagonists of the estrogen receptor alpha (ER-alpha) signaling pathway using the BG1 cell line - cell viability counter screen (AID 743081);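 note: compound given together with 17beta-estradiol as the ER stimulus; series mostly up to about 70 µM; nearly all actives have a fitted effect of over 45% in size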
Aromatase (Homo sapiens) = Aromatase (Homo sapiens) (UniProt P11511); assay: qHTS assay to identify aromatase inhibitors (AID 743083); note: series mostly up to about 70 µM; nearly all actives have a fitted effect of over 55% in size
Chain of Aromatase (Homo sapiens) (P11511 whole entry, looked up): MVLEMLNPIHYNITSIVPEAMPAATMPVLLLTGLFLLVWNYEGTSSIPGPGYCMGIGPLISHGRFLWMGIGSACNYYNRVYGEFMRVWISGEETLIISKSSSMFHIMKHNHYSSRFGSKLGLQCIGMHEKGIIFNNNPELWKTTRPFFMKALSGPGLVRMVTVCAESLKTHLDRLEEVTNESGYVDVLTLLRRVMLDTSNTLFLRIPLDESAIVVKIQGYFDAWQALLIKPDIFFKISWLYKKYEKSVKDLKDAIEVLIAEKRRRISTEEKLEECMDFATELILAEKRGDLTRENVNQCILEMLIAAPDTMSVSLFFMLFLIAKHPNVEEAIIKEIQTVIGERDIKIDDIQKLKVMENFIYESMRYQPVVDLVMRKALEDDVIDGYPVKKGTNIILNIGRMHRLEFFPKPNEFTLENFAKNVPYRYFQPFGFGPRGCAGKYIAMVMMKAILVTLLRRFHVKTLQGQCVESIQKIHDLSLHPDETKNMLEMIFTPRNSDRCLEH

[18] = qHTS assay to identify aromatase inhibitors - cell viability counter screen (AID 743084)
[19] = qHTS assay to identify small molecule antagonists of the androgen receptor (AR) signaling pathway - cell viability counter screen (AID 743033; note: nearly all actives have a fitted effect of over 45% in size)
% is set by controls: 0 for no effect and ±100 for the full control effect.

COc1cc(OC)cc(OC)c1
inactive: outcome [1] | Potency [2] | Potency [3] | Potency [4] | outcome [5] | outcome [6] | outcome [7] | outcome [8] | Potency [9] | Potency [10] | Potency [11] | outcome [12] | Potency [13] | Potency [14] | Potency [15] | Potency [16] | outcome [17] | Potency (Aromatase (Homo sapiens)) | outcome [18]

CC(O)CCCCn1c(=O)c2c(ncn2C)n(C)c1=O (stereo unspecified)
inactive: outcome [1] | Potency [2] | Potency [3] | Potency [4] | outcome [8] | Potency [9] | Potency [10] | Potency [11] | outcome [12] | Potency [13] | Potency [14] | Potency [15] | Potency [16] | outcome [17] | Potency (Aromatase (Homo sapiens)) | outcome [18]

NS(=O)(=O)c1cc2c(cc1C(F)(F)F)NCNS2(=O)=O
inactive: outcome [1] | Potency [2] | Potency [3] | Potency [4] | outcome [8] | Potency [9] | Potency [10] | Potency [11] | outcome [12] | Potency [13] | Potency [14] | Potency [15] | Potency [16] | outcome [17] | Potency (Aromatase (Homo sapiens)) | outcome [18]

O=c1c(O)c(O)c1=O
inactive: outcome [1] | Potency [2] | Potency [3] | Potency [4] | outcome [8] | Potency [9] | Potency [10] | Potency [11] | Potency [13] | outcome [17] | Potency (Aromatase (Homo sapiens)) | outcome [18]

CNCCc1ccccn1
inactive: outcome [1] | Potency [2] | Potency [3] | Potency [4] | outcome [8] | Potency [9] | Potency [10] | Potency [11] | Potency [13] | outcome [17] | Potency (Aromatase (Homo sapiens)) | outcome [18]

CN(C)CCCN(C)C
inactive: viability change, negative = cytotoxic [1] 3.46% [at 7.04 µM] | activity change, negative = cytotoxicity [2] -5.84% [at 8.52 µM] | activity, negative = cytotoxicity [3] -13% [at 8.53 µM] | activity change, negative = cytotoxicity [4] 3.34% [at 8.55 µM] | viability change, negative = cytotoxic [8] 5.47% [at 8.47 µM] | activity, negative = inhibition [10] 0.44% [at 8.44 µM] | activation [11] -3.73% [at 8.08 µM] | activity, negative = inhibition [12] 3.46% [at 6.71 µM] | activity, negative = cytotoxicity [13] 12.6% [at 6.72 µM] | activation [14] -1.03% [at 6.71 µM] | activation [15] -6.84% [at 8.47 µM] | activity change, negative = inhibition [16] 2.33% [at 8.47 µM] | activity change, negative = cytotoxicity [17] 12.4% [at 8.47 µM] | activity, negative = inhibition (Aromatase (Homo sapiens)) 7.56% [at 8.47 µM] | activity change, negative = cytotoxicity [18] 2.06% [at 8.47 µM]

CN1CCN(C(=O)C2CCCCC2)CC1
inactive: outcome [1] | Potency [2] | Potency [3] | Potency [4] | outcome [19] | Potency [10] | Potency [11] | outcome [12] | Potency [13] | Potency [14] | Potency [15] | Potency [16] | outcome [17] | Potency (Aromatase (Homo sapiens)) | outcome [18]

CCc1ncc(C)[nH]1
inactive: outcome [1] | Potency [2] | Potency [3] | Potency [4] | outcome [5] | outcome [6] | outcome [7] | Potency [9] | Potency [10] | Potency [11] | Potency [13] | outcome [17] | Potency (Aromatase (Homo sapiens)) | outcome [18]

CC(C)(C)C(=O)CC(=O)C(C)(C)C
inactive: outcome [1] | Potency [2] | Potency [3] | Potency [4] | outcome [19] | Potency [10] | Potency [11] | outcome [12] | Potency [13] | Potency [14] | Potency [15] | Potency [16] | outcome [17] | Potency (Aromatase (Homo sapiens)) | outcome [18]

CC(=O)SCC(CC(=O)c1ccc(C)cc1)C(=O)O (stereo unspecified)
inactive: outcome [1] | Potency [2] | Potency [3] | Potency [4] | outcome [8] | Potency [10] | Potency [11] | outcome [12] | Potency [13] | Potency [14] | Potency [15] | Potency [16] | outcome [17] | Potency (Aromatase (Homo sapiens)) | outcome [18]

CC(C)OCCO
inactive: outcome [1] | Potency [2] | Potency [3] | Potency [4] | outcome [8] | Potency [9] | Potency [10] | Potency [11] | Potency [13] | outcome [17] | Potency (Aromatase (Homo sapiens)) | outcome [18]

C=CCOC(=O)CCCCCCCC
inactive: outcome [1] | Potency [2] | Potency [3] | Potency [4] | outcome [8] | Potency [9] | Potency [10] | Potency [11] | outcome [12] | Potency [13] | Potency [14] | Potency [15] | Potency [16] | outcome [17] | Potency (Aromatase (Homo sapiens)) | outcome [18]

CC(=O)Nc1ccc(S(=O)(=O)Nc2cc(C)on2)cc1
inactive: outcome [1] | Potency [2] | Potency [3] | Potency [4] | outcome [8] | Potency [9] | Potency [10] | Potency [11] | outcome [12] | Potency [13] | Potency [14] | Potency [15] | Potency [16] | outcome [17] | Potency (Aromatase (Homo sapiens)) | outcome [18]

O=C(OOC(=O)c1ccccc1)c1ccccc1
inactive: outcome [1] | Potency [2] | Potency [3] | Potency [4] | outcome [8] | Potency [9] | Potency [10] | Potency [11] | outcome [12] | Potency [13] | Potency [14] | Potency [15] | Potency [16] | outcome [17] | Potency (Aromatase (Homo sapiens)) | outcome [18]

CCC(=O)OCCOc1ccccc1
inactive: outcome [1] | Potency [2] | Potency [3] | Potency [4] | outcome [8] | Potency [10] | Potency [11] | outcome [12] | Potency [13] | Potency [14] | Potency [15] | Potency [16] | outcome [17] | Potency (Aromatase (Homo sapiens)) | outcome [18]

CC/C=C\CCCCCCCCCCOC(C)=O
inactive: outcome [1] | Potency [2] | Potency [3] | Potency [4] | outcome [8] | Potency [9] | Potency [10] | Potency [11] | outcome [12] | Potency [13] | Potency [14] | Potency [15] | Potency [16] | outcome [17] | Potency (Aromatase (Homo sapiens)) | outcome [18]

C[C@@H]1NC(=O)[C@@H](N)CNC(=O)[C@H](C2CCNC(N)=N2)NC(=O)/C(=C/NC(N)=O)NC(=O)[C@H](CNC(=O)C[C@@H](N)CCCN)NC1=O (stereo partly specified)
inactive: outcome [1] | Potency [2] | Potency [3] | Potency [4] | outcome [8] | Potency [9] | Potency [10] | Potency [11] | outcome [12] | Potency [13] | Potency [14] | Potency [16] | outcome [17] | Potency (Aromatase (Homo sapiens)) | outcome [18]
29.8 µM (active) and inactive: Potency [15]

CC(=O)OCC(=O)[C@@]1(O)CC[C@H]2[C@@H]3CCC4=CC(=O)C=C[C@]4(C)[C@H]3[C@@H](O)C[C@@]21C
active: Potency [15] 11.9 µM
inactive: outcome [1] | Potency [2] | Potency [3] | outcome [19] | outcome [8] | Potency [13] | outcome [17] | Potency (Aromatase (Homo sapiens)) | outcome [18]
